The sample as a whole holds a higher share of hits than the screen did.
Cruzain inh Det – cruzain (T. cruzi) inhibition with detergent. P25779. 0.43% of 200,000 active. purified cruzain, Z-FR-AMC fluorescence, 0.01% Triton. Potency, µM, for the others: max response, negative = inhibition, hits mostly inhibitors. AID 1478;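 also: plate controls were neutral wells for no effect and buffer without enzyme for full effect; nearly all actives have a fitted effect of over 40% in size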
Target sequence (P25779 123-467 limits assumed): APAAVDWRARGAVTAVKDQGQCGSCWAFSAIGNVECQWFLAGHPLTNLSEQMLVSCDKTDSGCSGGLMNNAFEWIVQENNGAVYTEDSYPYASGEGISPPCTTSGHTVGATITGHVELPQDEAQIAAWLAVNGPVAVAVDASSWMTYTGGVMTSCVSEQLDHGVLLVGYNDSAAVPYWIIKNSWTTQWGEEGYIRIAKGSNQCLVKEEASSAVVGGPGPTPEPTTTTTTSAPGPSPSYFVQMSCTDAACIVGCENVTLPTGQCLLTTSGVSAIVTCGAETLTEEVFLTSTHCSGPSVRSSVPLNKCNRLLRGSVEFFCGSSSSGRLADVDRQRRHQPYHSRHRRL
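Sodium acetate buffer (100 mM, pH 5.5) containing 5 mM DTT and 0.01% Triton X-100 hosted 1.5 nM cruzain and test compound for 15 min at room temperature. Cleavage of 2 uM Z-FR-AMC was then tracked by fluorescence.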
FBPA Giardia inh – blocks Giardia fructose-bisphosphate aldolase activity. purified Giardia FBPA. 0.71% of 290,000 active. Potency, µM (series often up to 59.6 µM), inactives show at the highest dose activity, negative = inhibition, usual class: inhibitors; also: nearly all actives have a fitted effect of over 55% in size
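40 nM FBPA preincubated 10 min at RT with compound (up to 57.5 uM final), then substrate plus GAPDH/TPI/NAD/arsenate coupling and diaphorase/resazurin added. Fluorescence read after 20 min at RT, 525/598 nm.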
Cruzain noTriton – blocks cruzain activity in detergent-free assay. P25779. purified cruzain, Z-FR-AMC fluorescence, no detergent. Potency, µM, for the others: max response, negative = inhibition, actives largely listed as inhibitors. 2.3% of 200,000 active. AID 1476;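 also: plate controls were enzyme without inhibitor for no effect and buffer without enzyme for full effect; nearly all actives have a fitted effect of over 40% in size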
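Purified cruzain at 1.5 nM, pre-incubated 15 min with compound at room temperature in 100 mM sodium acetate pH 5.5, 5 mM DTT, 0.00005% Triton X-100. Reaction started with 2 uM Z-FR-AMC; AMC fluorescence increase over 60 s gives rate.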
* marks the source's active call; other numbers are inactive results; ? = inconclusive; nt = not tested or not shown; [ ] = remark or other dose. Calls follow the shape of the dose curve; as a rule, active = well fitted curve in the direction sought with a large enough effect; inconclusive = small, poorly fitted or top-dose-only effect, or another doubt; inactive = no such curve, though single readings can be large; an effect the other way counts as inactive or inconclusive. Unless noted, % is scaled to controls: 0 for no effect and ±100 for the full control effect; potency is read from the fitted curve at half-maximal effect.

SMILES	Cruzain inh Det	FBPA Giardia inh	Cruzain noTriton
CSCC[C@H](NC(=O)[C@H](CO)NC(=O)[C@H](Cc1ccc(O)cc1)NC(=O)[C@@H](N)CO)C(=O)N[C@@H](CCC(=O)O)C(=O)N[C@@H](Cc1cnc[nH]1)C(=O)N[C@@H](Cc1ccccc1)C(=O)N[C@@H](CCCNC(=N)N)C(=O)N[C@@H](Cc1c[nH]c2ccccc12)C(=O)NCC(=O)N[C@@H](CCCCN)C(=O)N1CCC[C@H]1C(=O)N[C@H](C(=O)NCC(=O)N[C@@H](CCCCN)C(=O)N[C@@H](CCCCN)C(=O)N[C@@H](CCCNC(=N)N)C(=O)N[C@@H](CCCNC(=N)N)C(=O)N1CCC[C@H]1C(=O)N[C@H](C(=O)N[C@@H](CCCCN)C(=O)N[C@H](C(=O)N[C@@H](Cc1ccc(O)cc1)C(=O)N1CCC[C@H]1C(=O)N[C@@H](CC(N)=O)C(=O)NCC(=O)N[C@@H](C)C(=O)N[C@@H](CCC(=O)O)C(=O)N[C@@H](CC(=O)O)C(=O)N[C@@H](CCC(=O)O)C(=O)N[C@@H](CO)C(=O)N[C@@H](C)C(=O)N[C@@H](CCC(=O)O)C(=O)N[C@@H](C)C(=O)N[C@@H](Cc1ccccc1)C(=O)N1CCC[C@H]1C(=O)N[C@@H](CC(C)C)C(=O)N[C@@H](CCC(=O)O)C(=O)N[C@@H](Cc1ccccc1)C(=O)O)C(C)C)C(C)C)C(C)C	nt	5%	nt
COc1ccc(C2Nc3ccccc3C(=O)N2Cc2ccco2)cc1CN1C(=O)c2ccccc2C1=O (stereo not given)	-1%	2%	?
Cc1occc1C(=O)N/N=C/C1=C(N2CCOCC2)C(=C\c2ccc(Cl)cc2Cl)/CC1	-5%	4%	25µM*
Cn1c(C(=O)NCCc2ccccc2)cc2sc(Cl)cc21	-15%	nt	-16%
CNC(=S)N/N=C/c1ccc(OCC(=O)Nc2c(C)cc(C)cc2C)c(OC)c1	-6%	-5%	4%
Cc1ccc(NC(=O)Cn2c(O)c(N=NC(=O)c3cc4ccccc4cc3O)c3ccccc32)cc1	-9%	-17%	10µM*
O=C(CSc1nnc(-c2ccccc2)o1)n1c2c(c3ccccc31)CCCC2	0%	2%	25µM*
Cc1cccc(Nc2ccc3nonc3c2[N+](=O)[O-])c1C	nt	-1%	nt
CCc1c(C)c2ccc(O)c(CN3CCN(c4cc(Cl)ccc4C)CC3)c2oc1=O	-4%	nt	-4%
CCn1cc2nc(SCc3cccc(C(F)(F)F)c3)n(Cc3ccc(OC)cc3)c(=O)c2n1	-1%	nt	27%
COc1cc(/C=C(\C#N)c2nc3ccccc3[nH]2)ccc1OC(=O)c1ccco1	-4%	0%	-9%
O=C(NNC(=S)NC(=O)c1cccs1)c1ccc(NC(=O)c2ccccc2)cc1	1%	13%	20µM*
O=C(N/N=C/c1ccncc1)c1cccc(N/N=C/c2ccncc2)c1	nt	2%	nt
COc1cccc([C@@H]2Oc3ccc(OC)cc3/C(=N/O[C@@H](C)c3cn([C@H]4COC[C@H]4O)nn3)[C@@H]2O)c1	nt	1%[12.9 µM]	nt
CCOc1cc(C2c3c(-c4cc(C)ccc4O)n[nH]c3C(=O)N2CCCOC(C)C)ccc1O (stereo not given)	-18%	nt	-4%
CCOC(=O)c1c(NC(=O)c2ccccc2)sc2c(O)c(CN(CC)CC)ccc12	-1%	-13%	16µM*
COc1ccc(NC(=O)Nc2ccccc2OCc2cc(=O)n3ccccc3n2)c(OC)c1	2%	nt	29%
CCOP(=O)(OCC)C(NC(=O)c1ccc(Cl)cc1)=C(Cl)Cl	2%	3%	5%
O=C1OC(/C=C/c2ccc(Cl)cc2Cl)=NC/1=C\c1cccs1	?	16%	25µM*
COC(=O)[C@H](C)NC(=O)C/C=C\[C@@H](C)[C@@H](CO)OC	nt	3%[12.9 µM]	nt
CCS(=O)(=O)NCc1ccc2[nH]c3c(c2c1)CCCC3	-6%	?	-22%
COc1ccccc1NC(=O)c1cnc(SCC(=O)N2CCOCC2)n(C)c1=O	-3%	nt	-5%
O=C(N/N=C/c1ccccc1Cl)c1[nH]c2ccc(Br)cc2c1-c1ccccc1	-3%	-5%	13µM*
CC(C)c1ccc(-c2c(C#N)c(N)nc(SCC(=O)N3CCCCCC3)c2C#N)cc1	-3%	6%	-9%
Cc1ccccc1NC1=C/C(=N\S(=O)(=O)c2cccs2)c2ccccc2C1=O	-5%	?	?
SMILES	Cruzain inh Det	FBPA Giardia inh	Cruzain noTriton
Cc1cc(C)cc(C(=O)NC(=S)Nc2ccc(-c3cc4ccccc4oc3=O)cc2)c1	-1%	1%	10µM*
O=C(Nc1nnc(SCc2ccc(Cl)cc2)s1)c1ccco1	6%	15%	?
O=C(CSc1nnc(NC(=O)C2CCC2)s1)Nc1ccc(N2CCOCC2)cc1	-2%	-2%	-6%
C[C@@]12C[C@H](O)C3[C@H](CCC4=CC(=O)CC[C@]43C)[C@H]1CC[C@@H]2c1csc(N)n1 (stereo not given in full)	-1%	nt	-3%
Cc1nc(NC(=O)c2ccc(Cl)cc2)sc1-c1csc(Nc2cccc(F)c2)n1	9%	-2%	10µM*
Cc1cc(C)c(NC(=O)CCn2c(=O)c3cccn3c3ccccc32)c(C)c1	-7%	nt	?
COc1ccc(N(Cc2cc3cccc(C)c3[nH]c2=O)C(=O)c2cccc(Cl)c2)cc1	-7%	nt	?
CCCCCCOC(=O)C1(O)CC2OC1(C)n1c3ccccc3c3c4c(c5c6ccccc6n2c5c31)C(=O)NC4 (stereo not given)	3%	1%[2.35 µM]	-16%
O=C(O)c1ccc(-c2ccccn2)s1	nt	8%	nt
O=C1C(O)=C(O)C(=O)C(O)=C1O	-4%	13µM*	3%
CCCCc1cc(=O)oc2c(CN3CCCC3)c(O)c(Cl)cc12	28µM*	-11%	?
CCOC(=O)c1sc(NC(=O)CSc2nc3ccccc3s2)c(C(=O)OCC)c1C	-5%	2%	20µM*
Cc1cccc(Nc2nc3c(S(=O)(=O)c4ccccc4)nnn3c3ccccc23)c1	-3%	6%	25µM*
C=C(C)[C@H]1CC=C(CO)CC1	0%	3%	6%

Screening results as filed in PubChem.
